KLF5 inhibitor = inhibitors of KLF5 expression | DLD-1 KLF5 promoter-luciferase reporter, luminescence | inhibition, % at 5 µM | 290,000 compounds, 0.23% hits;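 active = inhibition above a per-plate limit of that plate's mean compound inhibition plus 3 SD, cut at about 60% in these data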;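 note: 0% = DMSO wells and 100% = LY294002 at 200 µM; higher means less KLF5 promoter-driven luciferase light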
aSyn 5UTR inh = 5' untranslated region of α-synuclein, MLPCN primary screen | inhibition, % (tested at 7.5 µM) | 300,000 compounds, 0.82% hits | AID 1813 | alpha-synuclein 5'UTR reporter, inhibitor activity; in the data active = inhibition above about 60%;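 note: H4 neuroglioblastoma cells stably carrying SNCA 5'UTR luciferase fusion; 0% = DMSO wells and 100% = positive control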
IEC-6 cytotox = counter-screen for KLF5 inhibitors: cytotoxicity in IEC-6 cells; IEC-6 cytotoxicity, luminescence viability; inhibition, % at 5 µM; 290,000 compounds, 0.78% hits; AID 1825; in the data active = inhibition above about 22%;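 note: 0% = plate median of test compound wells and 100% = cytotoxic reference compound wells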
Ba/F3 V617F tox = reduce viability of Ba/F3 cells dependent on JAK2V617F. Ba/F3 EpoR-JAK2V617F viability, ATP luminescence. inhibition, % at 5.6 µM. 220,000 compounds, 1.1% hits;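 active = inhibition above the campaign mean plus 3 SD over all tested compounds, cut at about 24% in these data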;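 note: cytokine-independent growth of Ba/F3 cells driven by EpoR plus mutant JAK2; 0% = DMSO-treated cells and 100% = JAK inhibitor I control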
APP transl inh = APP translation inhibition; inhibition, % at 2 µM; SH-SY5Y APP 5'UTR-luciferase reporter, luminescence; 190,000 compounds, 0.82% hits;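 active = inhibition above a set limit, derived from the sample mean plus 3 SD, cut at about 45% in these data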
BaF3 parental = parental Ba/F3 viability inhibition as JAK2V617F counter-screen. CellTiter-Glo ATP luminescence. inhibition, % at 5.6 µM. 220,000 compounds, 1.1% hits;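 active = inhibition above a per-campaign cutoff, the mean inhibition of all tested compounds plus 3 SD, cut at about 27% in these data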;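 note: 0% = DMSO wells and 100% = JAK Inhibitor I control wells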
An asterisk follows results filed as active. Hits are enriched below; roughly 2.2% of the tested compounds scored in any of these assays.

For O=S(=O)(NCc1ccncc1)c1ccc(S(=O)(=O)NCC2CCCO2)cc1 (configuration not stated) the results were KLF5 inhibitor 18.1, aSyn 5UTR inh 7.7, IEC-6 cytotox 1.3, Ba/F3 V617F tox 25.2*, APP transl inh 4.0 and BaF3 parental 28.2*.
`CCN(CC)S(=O)(=O)c1ccc(NC(=O)[C@@H](NC(=O)c2cc(OC)cc(OC)c2)C(C)C)cc1` gave KLF5 inhibitor -40.5, aSyn 5UTR inh 10.5, IEC-6 cytotox -0.1, Ba/F3 V617F tox 4.4, APP transl inh 6.9 and BaF3 parental 5.9.
Cn1c(O)c(C=NCC2CCNCC2)c(=O)n(C)c1=O was read as KLF5 inhibitor -6.5, aSyn 5UTR inh 25.4, IEC-6 cytotox 0.8, Ba/F3 V617F tox 6.4, APP transl inh -3.8 and BaF3 parental 92.8*.
Screening CCOC(=O)c1cc(-c2ccccc2)sc1NC(=O)COC(=O)c1cccc(S(N)(=O)=O)c1 returned KLF5 inhibitor 14.7, aSyn 5UTR inh 71.6*, IEC-6 cytotox -1.8, Ba/F3 V617F tox 0.4, APP transl inh -15.8 and BaF3 parental 5.6.
Screening O=c1cc(O)nc(SCc2ccccc2)n1-c1ccc(F)cc1 returned KLF5 inhibitor -25.4, aSyn 5UTR inh 23.1, IEC-6 cytotox -6.5, Ba/F3 V617F tox 3.9, APP transl inh -13.7 and BaF3 parental 31.5*.
Screening CCn1cc(C(=O)NCc2ccco2)c(=O)c2cc(S(=O)(=O)N3CC(C)CC(C)C3)ccc21 (configuration not stated) returned KLF5 inhibitor -4.2, aSyn 5UTR inh 81.9*, IEC-6 cytotox 10.0, Ba/F3 V617F tox 9.8, APP transl inh 38.9 and BaF3 parental 10.5.
Cc1ccc(S(=O)(=O)NCc2ccncc2)c(C)c1C was read as KLF5 inhibitor 26.2, aSyn 5UTR inh -8.5, IEC-6 cytotox 18.6, Ba/F3 V617F tox 55.1*, APP transl inh 9.8 and BaF3 parental 83.9*.
`OC[C@H]1O[C@@H](n2cnc3c(NC4CCCC4)ncnc32)[C@H](O)[C@@H]1O` gave KLF5 inhibitor -4.6, aSyn 5UTR inh 30.8, IEC-6 cytotox -1.5, Ba/F3 V617F tox -3.0, APP transl inh -10.0 and BaF3 parental 4.5.
Screening CC1(C)CC(N2CCOCC2)=CC(=[N+]2CCOCC2)C1 returned KLF5 inhibitor -20.6, aSyn 5UTR inh -8.5, IEC-6 cytotox -4.2, Ba/F3 V617F tox -1.5, APP transl inh -6.5 and BaF3 parental 5.2.
CCCCC(=O)Nc1ccc(C(=O)N2CCN(c3ccccc3OC)CC2)cc1 was read as KLF5 inhibitor -44.8, aSyn 5UTR inh -40.2, IEC-6 cytotox -1.2, Ba/F3 V617F tox 7.4, APP transl inh 68.7* and BaF3 parental 11.2.
Screening CN1CCN(c2ccccc2/C=C2/C(=O)Nc3ccccc32)CC1 returned KLF5 inhibitor -2.2, aSyn 5UTR inh 9.4 and IEC-6 cytotox 2.1.
Screening COc1ccc(S(=O)(=O)N2CCC(C(=O)NCC3CCCCC3)CC2)cc1 returned KLF5 inhibitor -4.0, aSyn 5UTR inh 2.5 and IEC-6 cytotox -0.1.
C(=N\Nc1nc2ccccc2[nH]1)/c1cccc2cccnc12 was read as KLF5 inhibitor 25.6, aSyn 5UTR inh 73.4*, IEC-6 cytotox -0.3, Ba/F3 V617F tox 91.3* and BaF3 parental 50.5*.
`Cc1ccc2nc(NC(=O)c3ccc(-c4nc5ccccc5s4)s3)sc2c1` gave KLF5 inhibitor 13.7, IEC-6 cytotox -8.0, Ba/F3 V617F tox 0.1, APP transl inh 1.0 and BaF3 parental 4.3.
`C=CCOC(=O)c1[nH]c2c(c1C)C(=O)CC(c1cc(OC)c(OC)c(OC)c1)C2` (configuration not stated) gave KLF5 inhibitor 9.4, aSyn 5UTR inh -12.5, IEC-6 cytotox 4.7, Ba/F3 V617F tox 40.5*, APP transl inh -11.8 and BaF3 parental 44.0*.
`O=C(CC1(O)C(=O)N(Cc2cccc3ccccc23)c2ccccc21)c1cccnc1` (configuration not stated) gave KLF5 inhibitor -29.4, aSyn 5UTR inh 0.6, IEC-6 cytotox 12.0, Ba/F3 V617F tox 68.1*, APP transl inh 55.8* and BaF3 parental 54.3*.
Screening CCCN1CCN(CCCNC(=O)c2cc3c(s2)-c2c(C)cccc2OC3)CC1 returned KLF5 inhibitor -29.1, aSyn 5UTR inh 8.3 and IEC-6 cytotox 10.5.
Screening COc1cc2ncnc(NCc3ccc(C)o3)c2cc1OC returned KLF5 inhibitor -8.7, aSyn 5UTR inh 13.9, IEC-6 cytotox 9.6, Ba/F3 V617F tox 0.6, APP transl inh -4.3 and BaF3 parental 3.1.
For CN(C)c1ccc(/C=N/n2c(-c3ccccc3Br)n[nH]c2=S)cc1 the results were KLF5 inhibitor 2.7, aSyn 5UTR inh -10.2, IEC-6 cytotox -2.7, Ba/F3 V617F tox 3.5 and BaF3 parental 1.9.
CCOC(=S)SCc1cn2cccc(C)c2n1 was read as KLF5 inhibitor -5.2, aSyn 5UTR inh -2.7, IEC-6 cytotox 5.5, Ba/F3 V617F tox 5.7, APP transl inh -12.5 and BaF3 parental 9.8.
For Cc1ccc(NC(=O)c2cc3ccccc3oc2=N)cc1 the results were KLF5 inhibitor 58.1, aSyn 5UTR inh 81.7* and IEC-6 cytotox -3.7.
For Cc1ccsc1C(=O)NN=C1CCCCCC1 the results were KLF5 inhibitor -155.5, aSyn 5UTR inh -127.5 and IEC-6 cytotox 4.9.
C=CCn1c(SCC(=O)Nc2ccc(N3CCOCC3)cc2)nnc1-c1ccco1 was read as KLF5 inhibitor 3.2, aSyn 5UTR inh -4.0 and IEC-6 cytotox -0.1.
Screening C=CCc1c(C)nc(N2CCSCC2)[nH]c1=O returned KLF5 inhibitor 0.1, aSyn 5UTR inh 8.0, IEC-6 cytotox -0.4, Ba/F3 V617F tox -2.8 and BaF3 parental -1.6.
CCCCSc1nc2sc3c(c2c(=O)n1-c1ccccc1)CCN(C)C3 was read as KLF5 inhibitor -29.9, aSyn 5UTR inh 3.3 and IEC-6 cytotox -2.7.
CCO[C@@H]1OC(C(=O)NCc2nc3ccccc3[nH]2)=C[C@H](C(C)(C)C)[C@H]1CCCO was read as aSyn 5UTR inh 85.2*.
`Cc1ccc(/C=C/c2nc3ccccc3s2)s1` gave KLF5 inhibitor -120.5, aSyn 5UTR inh 71.4*, IEC-6 cytotox -0.1, Ba/F3 V617F tox -2.3, APP transl inh -98.5 and BaF3 parental 2.0.
`CCSc1nc2sc3c(c2c(=O)n1-c1ccc(OC)cc1)CCN(C)C3` gave KLF5 inhibitor -17.9, aSyn 5UTR inh 3.6, IEC-6 cytotox -6.2, Ba/F3 V617F tox 13.3 and BaF3 parental 38.2*.
For COc1ccc(CNc2ncnc3c2[nH]c2ccccc23)cc1 the results were KLF5 inhibitor -31.2, aSyn 5UTR inh 2.6, IEC-6 cytotox 10.5, Ba/F3 V617F tox 0.6 and BaF3 parental 1.3.
For CN(C)c1cccc(NC2=CC(=[N+]3CCOCC3)CC(C)(C)C2)c1 the results were KLF5 inhibitor -17.6, aSyn 5UTR inh 0.9, IEC-6 cytotox -1.5, Ba/F3 V617F tox 1.6, APP transl inh 5.2 and BaF3 parental 3.6.
For CCCCc1c(CCC)c(=N)c2ccccc2n1C the results were KLF5 inhibitor -5.3, aSyn 5UTR inh 5.3, IEC-6 cytotox 0.3, Ba/F3 V617F tox 75.8*, APP transl inh 7.0 and BaF3 parental 68.4*.

Screening data deposited in PubChem by several laboratories.
